PubChem BioAssay (NCI)
The panel holds about 83,000 compounds, 20% with a hit somewhere; the sample as a whole holds those more often.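 Step 1: grow cells in 96-well plates. Step 2: add test compound at a single concentration. Step 3: incubate 48 h. Step 4: record percent growth.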 Activity calls are given as the source filed them. How the source made its calls: active means growth percent below 10; inactive means the rest.

Key:
Assay in all cases: NCI-60 one-dose screen, 48 h (100 = growth as untreated, 0 = no growth, -100 = all killed)
[1] = test system: NCI-H23 lung; settings: 10 µM unless noted
[2] = test system: NCI-H226 lung; settings: 10 µM unless noted
[3] = test system: NCI-H322M lung; settings: 10 µM unless noted
[4] = test system: HOP-62 NSCLC; settings: 10 µM unless noted
[5] = test system: NCI-H460 lung; settings: 10 µM unless noted
[6] = test system: HOP-92 NSCLC; settings: 10 µM
[7] = test system: A549/ATCC NSCLC; settings: 10 µM unless noted
[8] = test system: 786-0 renal; settings: 10 µM unless noted
[9] = test system: COLO 205 colon; settings: 10 µM unless noted
[10] = test system: DU-145 prostate; settings: 10 µM unless noted
[11] = test system: K-562 leukemia; settings: 10 µM unless noted
[12] = test system: MALME-3M melanoma; settings: 10 µM unless noted
[13] = test system: MDA-MB-231 breast; settings: 10 µM unless noted
[14] = test system: RXF 393 renal; settings: 10 µM unless noted
[15] = test system: SF-268 CNS; settings: 10 µM unless noted
[16] = test system: SF-295 CNS; settings: 10 µM unless noted
[17] = test system: SF-539 CNS; settings: 10 µM unless noted
[18] = test system: UACC-257 melanoma; settings: 10 µM unless noted
[19] = test system: M14 melanoma; settings: 10 µM unless noted
[20] = test system: NCI-H522 lung; settings: 10 µM unless noted

Measured: growth

CC1(C)CC[C@]2(C(=O)N3CCOCC3)CC[C@]3(C)C(=CC[C@@H]4[C@@]5(C)C/C(=C/c6ccco6)C(=O)C(C)(C)[C@@H]5CC[C@]43C)[C@@H]2C1
inactive: [1] 86.6% | [2] 69% | [3] 102% | [4] 87% | [5] 98.5% | [6] 77.8% | [7] 87.8% | [8] 79.5% | [9] 108% | [10] 73.2% | [11] 64.2% | [12] 97.4% | [13] 85.5% | [15] 63.1% | [16] 95.3% | [17] 86.5% | [18] 94.5% | [19] 101%
active: [14] -3.24%

CC1(C)[C@@H](O)CC[C@]2(C)[C@H]3CC[C@@H]4[C@H]5[C@H](C(=O)/C=C\c6ccccn6)CC[C@]5(O)CC[C@@]4(C)[C@]3(C)CC[C@@H]12
active: [11] 7.45% | [14] -16.2%
inactive: [1] 31.7% | [2] 16.3% | [3] 84.3% | [4] 73.6% | [5] 15.6% | [6] 60.9% | [8] 32.7% | [9] 67.7% | [10] 33.4% | [12] 56.4% | [13] 33.5% | [15] 56.5% | [16] 73.6% | [17] 25.7% | [18] 61.9% | [19] 52.9%

Cc1c(F)cc(C(N)=O)cc1NCC(=O)Nc1ccc([N+](=O)[O-])cc1
inactive: [1] 89.2% | [2] 82.2% | [3] 99.4% | [4] 70.6% | [5] 99% | [6] 75.8% | [7] 87.7% | [8] 87.5% | [9] 105% | [10] 86.7% | [11] 101% | [12] 109% | [13] 89.8% | [14] 45.5% | [15] 81.2% | [16] 93.6% | [17] 95.1% | [18] 102% | [19] 99.1%

O=C(O)c1cn(C2CC2)c2cc(N3CCN(C(=O)CN4C(=O)CSC4=O)CC3)c(F)cc2c1=O
inactive: [1] 103% | [2] 101% | [3] 101% | [4] 75.8% | [5] 107% | [6] 104% | [7] 93.5% | [8] 94.1% | [9] 113% | [10] 90.5% | [11] 102% | [12] 103% | [13] 81.2% | [14] 61.7% | [15] 83.5% | [16] 106% | [17] 88.5% | [18] 107% | [19] 108%

Nn1c(N/N=C/c2nc3ccccc3s2)n[nH]c1=S
inactive: [1] 91.8% | [2] 104% | [3] 109% | [4] 74.8% | [5] 110% | [6] 98.7% | [7] 95.3% | [8] 96.1% | [9] 115% | [10] 97.5% | [11] 108% | [12] 109% | [13] 88.2% | [14] 83.9% | [15] 93.2% | [16] 105% | [17] 103% | [18] 109% | [19] 111%

NC(=O)c1cccc(-n2ccc3cc(NC(=O)Nc4ccc(N5CCOCC5)c(C(F)(F)F)c4)ccc32)n1
inactive: [1] 12.3% | [3] 15.8% | [7] 10.5% | [10] 13.2% | [12] 12.3% | [13] 16% | [18] 35.7% | [19] 16.7%
active: [2] -3.89% | [4] 1.56% | [5] 0.481% | [6] -16.5% | [8] -41.8% | [9] -48.3% | [11] -22.9% | [14] -46.4% | [15] 3.3% | [16] -45.7% | [17] -20.5%

O=C(CSc1nc2ccccc2c(=O)n1-c1ccccc1)Nc1cccc(C(=O)/C=C/c2ccccc2Cl)c1
inactive: [1] 96.8% | [2] 97.1% | [3] 106% | [4] 118% | [5] 101% | [20] 97.4% | [7] 97.6% | [8] 105% | [9] 119% | [10] 105% | [11] 94.8% | [12] 113% | [13] 99.7% | [14] 96.7% | [15] 101% | [16] 102% | [17] 102% | [18] 112% | [19] 103%

COc1ccc2[nH]cc(-c3csc4nc(-c5ccccc5)cn34)c2c1
inactive: [1] 30.8% | [2] 31.4% | [3] 64.6% | [4] 24.5% | [7] 29.9% | [8] 51.6% | [10] 18.4% | [11] 11.2% | [12] 54.2% | [13] 20.8% | [15] 41.1% | [18] 60.4% | [19] 11.6%
active: [5] 2.01% | [20] -34% | [9] -32.6% | [14] -15.7% | [16] -2.19% | [17] -6.33%
